# Bioassay records as filed in PubChem.
# Shown are actives, neighbours in structure and some others; about 2% of the full set was active somewhere.
# TexasRed fluor = counter-screen for TRb-SRC2 inhibitors: fluorescence interference; TRb/SRC2 Texas Red total fluorescence interference; Potency, µM (doses to about 106 µM), for the others: at the highest dose fluorescence change, negative = quenching; 280,000 tested, 0.29% active; AID 1479; active means well fitted curve in either direction with a large enough effect; inconclusive means small, poorly fitted or top-dose-only effect; further: potency means the concentration at half of the fitted maximal effect; on the % scale 0 is the no-effect control and ±100 the full control effect
#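 Flags fluorescent or light-absorbing compounds by total fluorescence, S + 2P, at 555 nm excitation and 632 nm emission. Mixture: 20 nM Texas Red SRC2 peptide, 0.6 uM human TRb LBD, 1 uM T3, 5% DMSO; compound exposure 5 h at ambient temperature.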
# HTT aggregate = mutant huntingtin aggregation inhibition; 220,000 tested, 1.1% active; AID 1688; Potency, µM (titrated, usually from 46.1 µM), for inactives: at the top dose activity change, negative = inhibition, hits mostly inhibitors; PC12 HttQ103-GFP aggregates, Acumen cytometry, 40 h; further: potency means the concentration at half of the fitted maximal effect; on the % scale 0 is the no-effect control and ±100 the full control effect; nearly all actives have a fitted effect of over 60% in size
#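 Read-out: GFP aggregate count by laser scanning cytometer (488 nm excitation, 500-530 nm emission, 1–25 µm objects >6 SD above background). Cells: PC12, inducible HTTex1-Q103-GFP, 100 nM tebufenozide; compounds titrated.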
# JMJD2E inh = inhibitors of human JMJD2E histone demethylase; B2RXH2; JMJD2E catalytic domain, FDH-coupled NADH fluorescence (FDH is formaldehyde dehydrogenase); Potency, µM (top dose mostly 57.1 µM), for the others: at the highest dose activity change, negative = inhibition, usual class: inhibitors; 230,000 tested, 1.6% active; AID 2147; active means well fitted inhibition curve with a large enough effect, not every such curve was filed as active; inconclusive means small, poorly fitted or top-dose-only effect, or another doubt; inactive means no such curve, though single readings can be large or run the other way;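 further: potency means the concentration at half of the fitted maximal effect; 0% = wells with enzyme and -100% = buffer wells without enzyme; nearly all actives have a fitted effect of over 50% in size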
# TRb SRC2 PPI = inhibitors of human thyroid hormone receptor beta-SRC2 interaction; P10828; TRbeta-SRC2 peptide binding, fluorescence polarization; receptor liganded with 1 µM T3; Potency, µM (top dose mostly 106 µM), inactives show top-dose activity change, negative = inhibition, hits mostly inhibitors; 280,000 tested, 0.065% active; AID 1469;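 further: potency means the concentration at half of the fitted maximal effect; plate controls were bound peptide for no effect and peptide without receptor for full effect; nearly all actives have a fitted effect of over 50% in size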
# Target sequence (P10828 whole entry, looked up): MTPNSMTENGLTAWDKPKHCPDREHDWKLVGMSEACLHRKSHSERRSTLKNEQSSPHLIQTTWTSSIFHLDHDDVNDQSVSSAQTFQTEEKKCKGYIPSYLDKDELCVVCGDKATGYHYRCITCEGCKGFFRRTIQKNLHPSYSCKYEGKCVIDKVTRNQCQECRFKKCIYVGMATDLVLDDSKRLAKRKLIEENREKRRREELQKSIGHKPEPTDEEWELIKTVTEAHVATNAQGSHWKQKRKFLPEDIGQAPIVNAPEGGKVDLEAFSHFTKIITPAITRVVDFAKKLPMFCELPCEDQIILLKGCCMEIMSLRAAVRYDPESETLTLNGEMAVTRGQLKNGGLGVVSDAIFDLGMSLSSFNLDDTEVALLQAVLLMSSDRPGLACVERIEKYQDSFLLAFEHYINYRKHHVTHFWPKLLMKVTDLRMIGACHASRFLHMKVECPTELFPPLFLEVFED
#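 Compounds were added to 0.6 uM TRb ligand-binding domain and 20 nM Texas Red-labeled SRC2 peptide in Tris buffer containing 1 uM T3, incubated 5 hr at ambient temperature, then read by fluorescence polarization.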
# FBPA coupling cs = inhibits coupling enzyme system, counter-screen for aldolase hits. 290,000 tested, 0.67% active. coupling enzyme system counterscreen, AmpLite Red fluorescence. activity change, negative = inhibition, % at 58.2 µM, hits read low. AID 2472; in the data active means activity change below about -30%; further: on the % scale 0 is the no-effect control and ±100 the full control effect
#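 Compounds tested against the coupling enzymes alone at 57.5 uM final; readout was AmpLite Red fluorescence (525/598 nm) after 20 min at RT.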
# HTT ATP protect = cytoprotection in Huntington HTT-Q103 PC12 cell model; PC12 HTT-Q103 induced, cytoprotection, ATP luminescence, 40 h; 230,000 tested, 0.14% active; Potency, µM (top dose mostly 56.4 µM), without a hit: cytoprotection (ATP increase), hits mostly activators; further: potency means the concentration at half of the fitted maximal effect; % of control where 0% means no effect; nearly all actives have a fitted effect of over 45% in size
#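 Compounds added alongside 100 nM tebufenozide, which induces toxic Q103 huntingtin exon 1-GFP in stable PC12 cells; surviving cells quantified by luminescent ATP measurement. Medium: phenol red-free DMEM, 5% equine and 5% calf serum.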
# The depositor's hits bear a star; ? = inconclusive; . = no result given; ! = not confirmed by another sample; [ ] = remark or other dose. Unless noted, the call rests on the fitted dose curve; in most records, active means well fitted curve in the direction sought with a large enough effect; inconclusive means small, poorly fitted or top-dose-only effect, or another doubt; inactive means no such curve, though single readings can be large; an effect the other way counts as inactive or inconclusive.
SMILES,TexasRed fluor,HTT aggregate,JMJD2E inh,TRb SRC2 PPI,FBPA coupling cs,HTT ATP protect
CCOc1ccccc1/C=N/NC(=O)c1c(C)nc2ccc(Br)cn12,.,.,.,.,-45*,.
O=C(N/N=C/c1c(O)ccc2ccccc12)c1cccc(C(F)(F)F)c1,-6%,4µM*,25µM*,-5%,-1,.
CCn1c2ccccc2c2cc(C3C(C#N)=C(N)Oc4n[nH]c(COC)c43)ccc21 (centres undefined),-4%,19%,10µM*,-10%,-8,-36%
Cc1nc2sccn2c1-c1csc(NCc2ccccc2)n1,0%,7.1µM*,-19%,-17%,-4,-79%
COc1ccccc1N1CCN(Cc2c[nH]c3ccccc23)CC1,-3%,-19%[9.22 µM],-4%,-4%,-1,-13%[10 µM]
Clc1cccc(-n2ncc3c(NCCCN4CCOCC4)ncnc32)c1,-2%,.,.,-1%,.,.
C/C1=C\[C@@H](O)C(C(C)C)C(OC(=O)c2ccc(O)cc2)C/C(C)=C/CC1 (some centres undefined),-6%,.,.,-5%,1,.
Cc1cc(Nc2ccccc2F)n2nc(-c3ccccc3)nc2n1,-1%,.,.,-4%,.,.
O=C(c1csnn1)N1CCC2(CC1)CN(c1ccncc1)C2,.,.,.,.,1,?
N=c1c2c(-c3ccccc3)c(-c3ccccc3)n(Cc3ccco3)c2ncn1Cc1ccco1,-6%,11µM*,3%,2%,4,-154%
CCOc1ccc2[nH]c(=O)c(CN(Cc3nnnn3Cc3ccco3)C3CCCCC3)cc2c1,?,2%,?,14%,-23,-17%
Cc1cc(C)nc(SCC(=O)Nc2ccnc3ccccc23)n1,-3%,?,1%,-6%,1,.
Cc1cc(C)cc(NC(=O)CCS(=O)(=O)c2ccc3c(c2)oc(=O)n3C)c1,-20%,.,.,1%,.,.
Cc1ccc(S(=O)(=O)NC(C(=O)Oc2ccc3c(C(F)(F)F)cc(=O)oc3c2)c2ccccc2)cc1 (centres undefined),3%,-12%,32µM*,7%,11,2%[10 µM]
COc1ccc2[nH]c3c(C)c4ccncc4c(C)c3c2c1,-11%,-39%[9.22 µM],8.9µM*,-5%,-10,-90%[10 µM]
c1csc(C2=Nn3c(nnc3-c3ccncc3)SC2)c1,-12%,.,1%,-6%,.,25µM*
CCn1cc(S(=O)(=O)c2ccccc2)c(=O)c2cc(F)c(N3CCCC3)cc21,10%,.,.,3%,.,.
Cc1nc2cnc(Oc3ccccc3)nc2n(C2CC2)c1=O,.,.,.,.,-2,-36%
COc1cc(O)c(NC(C)=O)c2nonc12,-2%,-8%,?,-29%,-54*,-16%
Cc1ccccc1-c1nn2c(=O)cc(CN3CCN(C(=O)c4ccc(C(C)(C)C)cc4)CC3)nc2s1,-1%,.,.,-5%,.,.
COc1ccc(/C=N/n2c(N)c(S(=O)(=O)c3cccs3)c3nc4ccccc4nc32)cc1OC,-3%,0%,?,-3%,1,?
COc1ccc(CN2CCNC(=O)C2CC(=O)N2CCCCO2)c(OC)c1 (centres undefined),0%[53 µM],15%[9.22 µM],1%,-1%[53 µM],-6,.
COc1ccc(OC)c(S(=O)(=O)Nc2ccc(O)c3ccccc23)c1,-1%,18µM*,?,-11%,-58*,-26%[10 µM]
COc1cc(NCCCC(C)N)c2ncccc2c1 (centres undefined),45µM*[fluorescent],18µM*!,?,28µM*,-58*,-7%[10 µM]
COc1ccccc1/C=N/NC(=O)CNC(=O)c1ccccc1,-1%,12%[9.22 µM],-1%,-8%,1,5%[10 µM]
COc1cc(C(=O)NC(c2ccc(Cl)cc2)c2cc(Cl)c3cccnc3c2O)cc(OC)c1OC (centres undefined),1%,.,.,-1%,.,.
CCCOc1ccc(Cn2cnc3ccccc32)cc1,2%,25µM*,5%,4%,-1,-9%
